Drawing on PubChem BioAssay (EPA / NIEHS), this text covers outcome and AC50 for seven compounds.

A short description of test [1]: APR_HepG2_P-H2AX_72hr: Apredica 72-hour HepG2 Assay for H2AX Phosphorylation (AID 2282916).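 Further: phospho-histone H2A.x immunostain intensity per cell marking DNA damage.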 Conditions: imaging, actives raise or lower the signal. In a few lines:
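HepG2 human liver cells were exposed for 72 hr to compounds at 0.39–200 uM (10 concentrations, duplicate per plate) in 0.5% v/v DMSO. Fixed, permeabilized cells were immunolabeled for phospho-histone H2A.x with Hoechst 33342 and imaged by HCS fluorescence; bidirectional fit versus DMSO.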

Test [2] can be described thus: APR_HepG2_MitoMembPot_72hr: Apredica 72-hour HepG2 Assay for Mitochondrial Membrane Potential (AID 2282917). Conditions: imaging, actives raise or lower the signal. In a few lines:
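Membrane potential read by MitoTracker Red CMXRos (250 nM, 30 min, pre-fixation) fluorescence imaging of HepG2 after 72 hr exposure. Ten concentrations, 0.39–200 uM, duplicate wells, 0.5% DMSO; fitted in both directions against DMSO baseline.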

A short description of test [3]: APR_HepG2_MitoticArrest_72hr: Apredica 72-hour HepG2 Assay for Mitotic Arrest (AID 2282918). Conditions: high-content imaging, actives raise or lower the signal. In a few lines: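 Read-out is phospho-histone H3 immunofluorescence with Hoechst nuclear segmentation, imaged at 20x. Human HepG2 liver cells received ten concentrations (0.39–200 uM, final DMSO 0.5% v/v) for 72 hr before fixation. Gain or loss of signal was fitted relative to DMSO.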

A short description of test [4]: APR_HepG2_MicrotubuleCSK_72hr: Apredica 72-hour HepG2 Assay for Microtubule CSK Stabilty (AID 2282919). The settings on record: HepG2 microtubule cytoskeleton, high-content imaging, actives raise or lower the signal. An outline of the steps: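 Read-out is tubulin fluorescence intensity from high-content imaging of HepG2 cells, with nuclei identified by Hoechst 33342. Treatment lasts 72 h at 0.39–200 uM, and curves are fitted bidirectionally against the DMSO negative control.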

Test [5] is described as follows: APR_HepG2_P-H2AX_24hr: Apredica 24-hour HepG2 Assay for H2AX Phosphorylation (AID 2282920). The settings on record: high-content imaging, actives raise or lower the signal. An outline of the steps:
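HepG2, 24 hr, cpd 0.39–200 uM (10 conc, duplicate), DMSO 0.5% v/v final. Fix 3.7% formaldehyde, Triton X-100 permeabilize, anti-phospho-H2A.x 1:200 + Hoechst 2 ug/mL. Imaged, bidirectional fit vs DMSO.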

Test [6] in a line: APR_HepG2_StressKinase_24hr: Apredica 24-hour HepG2 Assay for Stress Kinase (AID 2282922). Conditions: HepG2 stress kinase (phospho-c-Jun) imaging, actives raise or lower the signal. An outline of the steps:
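HepG2, 24 hr dosing, 0.39–200 uM in duplicate, 0.5% DMSO; formaldehyde fix (3.7%), 0.5% Triton X-100; anti-phospho-c-Jun + Cy3 secondary, Hoechst counterstain; ArrayScan imaging; bidirectional curve fit vs DMSO baseline.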

Test [7] is described as follows: APR_HepG2_p53Act_72hr: Apredica 72-hour HepG2 Assay for p53 Activation (AID 2282923).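 Further: average cellular p53 protein immunofluorescence intensity in HepG2 cells.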 Conditions: high-content imaging, actives raise or lower the signal. In a few lines: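 Cells were dosed for 72 hr with compounds at 0.39–200 uM in duplicate (final DMSO 0.5% v/v), then fixed in 3.7% formaldehyde, permeabilized with Triton X-100 and immunostained for p53 (Cy5) with Hoechst 33342 nuclear counterstain.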

The nature of test [8]: APR_HepG2_NuclearSize_72hr: Apredica 72-hour HepG2 Assay for Nuclear Size (AID 2282925). Conditions: high-content imaging, actives raise or lower the signal. An outline of the steps:
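HepG2; cpd 0.39–200 uM, 10 conc, duplicate; 72 h; DMSO 0.5% v/v; fix 3.7% formaldehyde 30 min RT; Triton permeabilization; Hoechst 2 ug/mL; HCS imaging 20x; nuclear diameter; gain/loss fit vs DMSO.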

The nature of test [9]: ATG_CRE_CIS: Attagene CIS-FACTORIAL HepG2 Assay for human cAMP Responsive Element (CRE) binding protein 3 (AID 2282926). Conditions: HepG2 CRE cis-reporter, Attagene multiplexed mRNA; actives raise or lower the signal. An outline of the steps:
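Human liver HepG2, transient MRTU transfection, 24 h compound exposure. Total RNA → oligo(dT) RT → PCR → 6-FAM primer extension → HpaI cut → CE. Activity called both directions vs DMSO.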

In test [10] the target is CCAAT/enhancer-binding protein beta (Homo sapiens) (UniProt P17676). In words: ATG_C_EBP_CIS: Attagene CIS-FACTORIAL HepG2 Assay for human CCAAT/Enhancer Binding Protein (C/EBP) beta (AID 2282927). Conditions: HepG2 Attagene cis-factorial transcription factor reporter; actives raise or lower the signal. An outline of the steps:
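Changes in reporter mRNA, rather than exogenous chimeric receptor activity, reflect native C/EBP signalling in transfected HepG2 cells dosed for 24 h; transcripts are detected by RT-PCR and capillary electrophoresis.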

A short description of test [11]: ATG_CMV_CIS: Attagene CIS-FACTORIAL HepG2 Assay for human CMV (Internal Marker) (AID 2282928).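 Further: endpoint acts as a background internal control marker rather than a target.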 The settings on record: HepG2 CMV promoter reporter, transcription factor profiling; actives raise or lower the signal. An outline of the steps: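 HepG2 cells transiently transfected with multiple cis-regulated reporter units; 24 h compound exposure. Reporter mRNA quantified by RT-PCR, 6-FAM primer-extension labeling, HpaI digestion and capillary electrophoresis; bidirectional fitting against DMSO baseline.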

A short description of test [12]: ATG_DR4_LXR_CIS: Attagene CIS-FACTORIAL HepG2 Assay for human Liver X Receptor (LXR), DR4 submotif (AID 2282929). The settings on record: HepG2 Attagene DR4 cis-reporter, mRNA transcription; actives raise or lower the signal. An outline of the steps: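 Endogenous factor activity at a DR4 cis-element is read as reporter mRNA in transiently transfected HepG2 cells. Exposure lasts 24 h; transcripts are amplified, fluorescently labelled and sized by capillary electrophoresis, with DMSO as baseline.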

The target in test [13] is Aryl hydrocarbon receptor (Homo sapiens) (UniProt P35869). In words: ATG_Ahr_CIS: Attagene CIS-FACTORIAL HepG2 Assay for human Aryl Hydrocarbon Receptor (Ahr) (AID 2282930). Conditions: HepG2 AhR cis-factorial reporter transcription; actives raise or lower the signal. An outline of the steps:
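HepG2, transient MRTU (cis) transfection, 24 h exposure. RNA → cDNA → PCR → 6-FAM primer extension → HpaI 2 h 37 C → CE. Fit: bidirectional, DMSO baseline.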

The nature of test [14]: ATG_AP_1_CIS: Attagene CIS-FACTORIAL HepG2 Assay for human Activator Protein 1 (AP-1) (AID 2282931). The settings on record: HepG2 Attagene cis-factorial AP-1 reporter mRNA; actives raise or lower the signal. An outline of the steps:
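Fluorescence of labelled PCR fragments separated by capillary electrophoresis gives reporter mRNA levels. HepG2 with transfected cis-regulated reporter units, 24 h exposure; DMSO serves as baseline for bidirectional curve fits.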

The nature of test [15]: ATG_AP_2_CIS: Attagene CIS-FACTORIAL HepG2 Assay for human Activator Protein 2 (AP-2) (AID 2282932). The settings on record: HepG2 AP-2 cis-reporter, Attagene transcription factor profiling; actives raise or lower the signal. An outline of the steps:
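Step one: transient transfection of HepG2 with reporter transcription units. Step two: 24 h chemical exposure. Step three: RNA extraction, RT-PCR, labelled fragment analysis by capillary electrophoresis; DMSO serves as baseline.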

Test [16] concerns the target Retinoic acid receptor alpha (Homo sapiens) (UniProt P10276). In words: ATG_DR5_RAR_CIS: Attagene CIS-FACTORIAL HepG2 Assay for human Retinoic Acid Receptor Alpha (RARE), DR5 submotif (AID 2282934).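 On AC50: reporter responds to endogenous RAR alpha beta and gamma in HepG2 not RARA alone.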 The settings on record: HepG2 Attagene cis-factorial RARE DR5 reporter, mRNA; actives raise or lower the signal. An outline of the steps:
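HepG2, transient cis-reporter transfection, 24 h exposure. mRNA readout: RT-PCR, FAM label, HpaI cut, capillary electrophoresis. DMSO baseline, gain/loss fitting.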

A short description of test [17]: APR_HepG2_MitoMass_72hr: Apredica 72-hour HepG2 Assay for Mitochondrial Mass (AID 2282924).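 Further: MitoTracker Red CMXRos stain intensity per cell imaged as mitochondrial mass.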 Conditions: high-content imaging, actives raise or lower the signal. In a few lines: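 HepG2, 72 hr cmpd, 10 conc 0.39–200 uM in dup, DMSO 0.5% v/v. MitoTracker Red CMXRos 250 nM 30 min pre-fix; formaldehyde 3.7% fix 30 min RT. HCS imaging, gain/loss fit vs DMSO.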
Test [18] is described as follows: ATG_BRE_CIS: Attagene CIS-FACTORIAL HepG2 Assay for human Bone Morphogenetic Protein (BMP) Response Element (BRE) (AID 2282933). Conditions: HepG2 BMP response element reporter, Attagene transcription factor profiling; actives raise or lower the signal. In a few lines: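 Read-out: reporter mRNA induction quantified by RT-PCR and capillary electrophoresis after 24 h chemical exposure of transfected HepG2 cells. Endogenous factor activity on the BMP response element; gain or loss fitted against DMSO baseline.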

A structure can be active in one record and inactive in another. The source made the active and inactive calls. How the source made its calls: active means hit-call score of the fitted dose curve at least 0.9, where 1 is the maximum; inactive means score below 0.9.

Chain of Aryl hydrocarbon receptor (Homo sapiens) (P35869 whole entry, looked up): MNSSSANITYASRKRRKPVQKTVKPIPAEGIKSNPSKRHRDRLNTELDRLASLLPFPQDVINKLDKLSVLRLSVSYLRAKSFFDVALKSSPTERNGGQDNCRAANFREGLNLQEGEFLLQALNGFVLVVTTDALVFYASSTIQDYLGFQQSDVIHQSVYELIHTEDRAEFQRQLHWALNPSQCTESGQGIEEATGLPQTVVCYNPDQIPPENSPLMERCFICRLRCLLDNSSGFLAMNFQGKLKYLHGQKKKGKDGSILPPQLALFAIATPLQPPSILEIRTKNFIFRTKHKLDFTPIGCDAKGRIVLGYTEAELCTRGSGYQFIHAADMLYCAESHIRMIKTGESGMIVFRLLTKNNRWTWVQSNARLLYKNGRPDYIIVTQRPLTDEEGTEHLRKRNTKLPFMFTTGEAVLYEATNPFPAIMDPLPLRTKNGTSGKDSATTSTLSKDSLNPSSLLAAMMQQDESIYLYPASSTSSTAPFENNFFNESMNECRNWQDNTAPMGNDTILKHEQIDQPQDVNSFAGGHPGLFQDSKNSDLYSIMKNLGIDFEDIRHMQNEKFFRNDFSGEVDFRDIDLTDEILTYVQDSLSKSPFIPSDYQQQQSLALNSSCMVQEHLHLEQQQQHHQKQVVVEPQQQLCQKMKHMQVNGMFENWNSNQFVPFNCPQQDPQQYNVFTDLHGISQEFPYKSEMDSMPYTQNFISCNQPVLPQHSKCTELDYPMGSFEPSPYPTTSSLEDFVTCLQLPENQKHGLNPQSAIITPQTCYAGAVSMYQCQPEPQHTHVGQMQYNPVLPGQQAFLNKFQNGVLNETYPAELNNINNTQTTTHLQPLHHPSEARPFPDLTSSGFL
Chain of Retinoic acid receptor alpha (Homo sapiens) (P10276 whole entry, looked up): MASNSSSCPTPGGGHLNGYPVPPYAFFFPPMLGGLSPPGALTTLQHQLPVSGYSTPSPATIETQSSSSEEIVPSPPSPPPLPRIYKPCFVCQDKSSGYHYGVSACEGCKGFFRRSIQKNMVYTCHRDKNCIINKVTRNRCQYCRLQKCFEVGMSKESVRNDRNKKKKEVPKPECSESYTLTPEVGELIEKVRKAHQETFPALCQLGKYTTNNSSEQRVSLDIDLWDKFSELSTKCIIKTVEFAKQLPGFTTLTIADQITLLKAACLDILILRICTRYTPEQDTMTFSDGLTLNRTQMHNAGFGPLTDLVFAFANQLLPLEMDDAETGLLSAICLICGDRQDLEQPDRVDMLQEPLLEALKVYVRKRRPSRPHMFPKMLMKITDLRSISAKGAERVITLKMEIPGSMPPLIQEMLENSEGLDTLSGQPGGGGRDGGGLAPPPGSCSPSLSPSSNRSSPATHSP
Chain of CCAAT/enhancer-binding protein beta (Homo sapiens) (P17676 whole entry, looked up): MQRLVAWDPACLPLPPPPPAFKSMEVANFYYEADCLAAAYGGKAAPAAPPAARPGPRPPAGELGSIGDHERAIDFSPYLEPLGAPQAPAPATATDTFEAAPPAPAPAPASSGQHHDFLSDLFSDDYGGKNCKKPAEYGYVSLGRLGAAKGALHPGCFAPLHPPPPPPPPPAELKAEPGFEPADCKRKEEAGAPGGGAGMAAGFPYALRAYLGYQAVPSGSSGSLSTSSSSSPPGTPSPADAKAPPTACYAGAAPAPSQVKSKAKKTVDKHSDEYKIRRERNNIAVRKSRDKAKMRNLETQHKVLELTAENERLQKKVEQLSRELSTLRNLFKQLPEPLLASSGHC

On to `CNC(=O)ON=CC(C)(C)SC`, for which the compound was classed as inactive in test [1], in test [2], in [3], in test [4], in [5] and in test [6]. Further, the outcome in [7], in [8], in test [9], in test [10], in test [11] and in [12] was inactive. Further, the compound was called inactive in test [13], in test [14], in test [15] and in test [16].
Take `CC1=C(C(=O)Nc2ccccc2)SCCO1`: the call in [1], in [2], in test [4], in test [5], in test [6] and in [7] was inactive. Further, the compound was classed as inactive in test [8], in test [9], in test [10], in [11], in test [12] and in [13]. Besides, the outcome in test [14], in test [15] and in [16] was inactive.
Turning to `N#Cc1cc(Br)c(O)c(Br)c1`, the outcome in [1], in test [2], in test [4], in test [5], in [6] and in test [7] was inactive. The call in test [17], in test [8], in test [11], in [12], in [15] and in [16] was inactive. Further, the AC50 (commonly the concentration giving half of the maximal activity seen) in [9] was 33.5 µM (active); in [10], 18.8 µM (active); in test [13], 50 µM (active); in test [14], 50 µM (active).
For the compound `CCNc1nc(Cl)nc(NC(C)C)n1`, the outcome in [1], in test [2], in [4], in [5], in test [6] and in [7] was inactive. Also, the outcome in test [8], in [9], in [10], in test [11], in test [12] and in test [13] was inactive. Further, the result in test [14], in test [15] and in [18] was inactive.
`CC1COC(Cn2cncn2)(c2ccc(Oc3ccc(Cl)cc3)cc2Cl)O1` (centres undefined): the compound was classed as inactive in test [1], in test [5], in test [6], in test [7], in test [8] and in test [11]. Besides, the call in [12], in test [13], in test [15] and in test [16] was inactive. The AC50 in test [2] was 52.6 µM (active); in test [4] it was 32.6 µM (active); in test [17], 60.6 µM (active); in test [9], 1.6 µM (active); in test [10], 0.829 µM (active); in test [14], 4.29 µM (active). Also, the AC50 in [18] was 1.71 µM (active).
Turning to `O=C(O)COc1nc(Cl)c(Cl)cc1Cl`, the compound was classed as inactive in [1], in test [2], in test [4], in test [5], in test [6] and in [7]. Besides, the compound was called inactive in [8], in test [9], in test [10], in test [11], in test [12] and in test [13]. Besides, the outcome in test [14], in [15], in test [18] and in [16] was inactive.
`OC(c1ccc(Cl)cc1)(c1cncnc1)c1ccccc1Cl` (centres undefined): the result in test [1], in test [2], in test [5], in [6], in test [7] and in [8] was inactive. The call in [9], in test [10], in test [11], in test [12], in [13] and in [14] was inactive. Moreover, the outcome in [15] and in test [16] was inactive. The AC50 in [4] was 167 µM (active); in test [11] it was 2.95 µM (active); in test [12], 13.1 µM (active); in test [14] it was 13.3 µM (active); in [16], 13.1 µM (active).
